Experimental data reported in PubChem BioAssay AID504332 (National Center for Advancing Translational Sciences (NCATS), 2011).
Out of some 350,000 compounds screened, about 31,000 (8.9%) were called active. Where a call stands in place of a potency, no number is given. Not shown: some 15% with an inconclusive outcome. Calls follow the shape of the dose curve; as a rule, active = well fitted inhibition curve with a large enough effect; inconclusive = small, poorly fitted or top-dose-only effect; inactive = no such curve, though single readings can be large or run the other way. Only a selection was taken, and actives are over-represented in it overall.

The compounds below were run against Histone-lysine N-methyltransferase EHMT2 (Homo sapiens) (UniProt Q96KQ7) (assay: qHTS Assay for Inhibitors of Histone Lysine Methyltransferase G9a). Settings: G9a H3K9 monomethylation, AlphaScreen, 2 h; series mostly up to 59 µM.
In short: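 Methyltransferase reactions run at room temperature for 2 h (20 nM enzyme, 500 nM biotin-H3K9 peptide, 20 uM SAM) after a 15 min compound preincubation; product detected by AlphaScreen beads and anti-H3K9me1 antibody.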
Also: nearly all actives have a fitted effect of over 75% in size.
Potency is read from the fitted curve at half-maximal effect.

Chain of Histone-lysine N-methyltransferase EHMT2 (Homo sapiens) (Q96KQ7 913-1193 limits assumed): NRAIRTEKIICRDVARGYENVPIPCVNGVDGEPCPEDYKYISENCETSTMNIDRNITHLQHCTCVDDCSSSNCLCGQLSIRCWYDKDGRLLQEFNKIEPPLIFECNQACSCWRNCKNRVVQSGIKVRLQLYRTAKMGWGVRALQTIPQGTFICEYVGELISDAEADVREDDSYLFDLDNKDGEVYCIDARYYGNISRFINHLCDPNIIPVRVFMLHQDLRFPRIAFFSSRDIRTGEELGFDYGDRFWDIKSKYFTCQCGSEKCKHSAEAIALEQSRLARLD

SMILES | Potency | activity, negative = inhibition
COc1ccccc1C(=O)NCC(=O)OCC(=O)Nc1nnc(-c2ccccc2)o1 | – | 17.3% [at 12.7 µM] (inactive)
Cc1ccc2nc(NC(=O)CSc3nc(=O)n(CCCN(C)C)c4c3CCC4)sc2c1 | 39.8 µM (active) | –
CC(C)NC(=O)C1CCC(Cn2c(=O)c3sccc3n(Cc3ccc(F)cc3)c2=O)CC1 (stereo not given) | inactive | –
Cc1ccc(S(=O)(=O)N2CCN(C(=O)N3CCOCC3)CC2)c(C)c1 | inactive | –
CC1(C)CC(=O)C=C(c2ccc3ncccc3c2)C1 | – | 6.31% [at 2.33 µM] (inactive)
O=C(Nc1ccc(N2CCCC2=O)cc1)c1cncc(Br)c1 | inactive | –
CC(Sc1nnc(COc2ccccc2)n1-c1ccccc1)C(=O)O (stereo not given) | – | 9.68% [at 0.501 µM] (inactive)
COC(=O)C(=Nc1ccccc1)/C(C(=O)C(=O)N(C)c1ccccc1)=C(\O)c1ccc(Cl)cc1 | 20 µM (active) | –
Cc1ccc(-c2cn3cc(C)ccc3n2)cc1 | inactive | –
CCOc1ccc(NC(=O)c2ccc(NC(=O)COC(=O)c3ccc(NC(=O)CC#N)cc3)cc2)cc1 | – | 12.7% [at 2.33 µM] (inactive)
O=C(Cc1c(O)c2ccccc2[nH]c1=O)NCc1ccccc1 | inactive | –
CCOC(=O)c1ccc(NC(=S)Nc2cc(C)cc(C)n2)cc1 | – | 10.3% [at 102 µM] (inactive)
COc1ccc(/C(O)=C2/C(=O)C(=O)N(CCCN(C)C)C2c2ccccc2)cc1OC (stereo not given) | inactive | –
COc1cccc(N(C(=O)c2snc(C(N)=O)c2N)C(C(=O)NCC2CCCO2)c2c[nH]c3ccccc23)c1 (stereo not given) | – | -48.6% [at 102 µM] (inactive)
CC1CCC2CCCCC2N1C(=O)c1cc([N+](=O)[O-])cc([N+](=O)[O-])c1 (stereo not given) | 44.7 µM (active) | –
O=C(c1cnc(Cl)c(Cl)c1)N1CCN(S(=O)(=O)c2ccc(F)cc2)CC1 | inactive | –
Cc1cc(C)c(NC(=O)CS(=O)CC(=O)Nc2cccnc2)c(C)c1 (stereo not given) | inactive | –
Cc1ccc(Cl)cc1N1CCN(C(=O)c2cccc3c(=O)c(C)c(-c4ccccc4)oc23)CC1 | 7.94 µM (active) | –
O=C(Nc1ccccc1)N1CCC(C(=O)N2CCN(Cc3ccccc3)CC2)CC1 | – | 9.4% [at 12.7 µM] (inactive)
CN(C)c1ccc(/C=C2\NC(=S)N(Cc3ccccc3)C2=O)cc1 | inactive | –
CC(C)CC(=O)N1CCC(O)(CS(=O)(=O)Cc2ccccc2)CC1 | inactive | –
COCCNC(=S)N/N=C/c1c(C)[nH]c2ccccc12 | inactive | –
COc1cccc(C(=O)OCc2cc(=O)oc3c(C)c(C)ccc23)c1OC | inactive | –
CCOC(=O)CSc1ccccn1 | 39.8 µM (active) | –

SMILES | Potency | activity, negative = inhibition
O=C(NC1CCCCCC1)c1cccnc1Sc1ccc(Cl)cc1 | inactive | –
COc1ccc(/C=C/c2noc(-c3ccccc3OC(C)=O)n2)cc1 | – | 19.6% [at 102 µM] (inactive)
Cc1ccnc(NC(=O)C(C)N2C(=O)c3ccccc3C2=O)c1 (stereo not given) | inactive | –
CCOC(=O)c1c(NC(=S)NC)sc2c1CCCC2 | 11.2 µM (active) | –
NS(=O)(=O)c1ccc(CNC(=O)c2cccc(Oc3ccccc3)c2)cc1 | inactive | –
COc1ccccc1CNC(=O)CCn1c(=O)c2ccccc2n(CC(=O)Nc2cccc(Cl)c2)c1=O | inactive | –
Cc1ccc(S(=O)(=O)NCC(=O)Nc2ccc3c(c2)OCCO3)cc1 | inactive | –
CCOC(=O)C(C)n1cnc2c(nnn2-c2ccc(F)cc2)c1=O (stereo not given) | inactive | –
CC(C)CC(=O)NC(=S)NNC(=O)c1cccc([N+](=O)[O-])c1 | 22.4 µM (active) | –
CCc1ccccc1NC(=O)c1sc2nc3c(cc2c1N)CN(Cc1ccccc1)CC3 | inactive | –
Brc1ccccc1CN1CCC(Cc2ccccc2)CC1 | 44.7 µM (active) | –
Nc1nnnn1/N=C/c1cc([N+](=O)[O-])ccc1O | inactive | –
COc1ccc(C2NC(=O)N(C)C(C)=C2[N+](=O)[O-])cc1 (stereo not given) | inactive | –
O=C(CC1Oc2ccccc2NC1=O)NCc1ccc(F)cc1 (stereo not given) | inactive | –
CCN(Cc1ccccc1)C(=O)c1cn(-c2cccc(OC)c2)c(=O)c2ccccc12 | 11.2 µM (active) | –
CCOc1ccc(NS(=O)(=O)c2ccc(OCC(=O)NCCCOC)cc2)cc1 | – | 1.35% [at 12.7 µM] (inactive)
COc1cccc(-n2c(=O)c3c(C)c(C(=O)N(C)C)sc3n(Cc3cccc(C)c3)c2=O)c1 | inactive | –
CCOC(=O)c1sc(NC(=O)/C=C/c2ccc(C(C)C)cc2)c(C(=O)OCC)c1C | inactive | –
CCCc1nn2c(=O)cc(COC(=O)c3ccc(NC(=O)C(C)Oc4ccccc4)cc3)nc2s1 (stereo not given) | inactive | –
COc1cccc(CNC(=O)c2n[nH]c3ccccc23)c1 | – | 11.3% [at 102 µM] (inactive)
COc1ccc(C(=O)NC2CC2)cc1OC1CCN(Cc2ccc(SC)cc2)CC1 | inactive | –
COc1ccc(NC(=O)CCNS(=O)(=O)c2ccc3c(c2)CCCC(=O)N3)cc1Cl | inactive | –
Cc1ccc(-c2nnc(Nc3ccc(OCC(N)=O)cc3)c3ccccc23)cc1S(=O)(=O)NCC1CCCO1 (stereo not given) | inactive | –
COc1ccc(N2CCN(C(=O)CCc3nc(-c4ccc(C)cc4)no3)CC2)cc1 | 31.6 µM (active) | –

SMILES | Potency | activity, negative = inhibition
CC(Sc1nn(-c2ccc(Cl)cc2)c(=S)s1)C(=O)NCC1CCCO1 (stereo not given) | inactive | –
COc1ccc(NC(=O)CCNS(=O)(=O)c2ccc3c(c2)c(=O)n(C)c(=O)n3C)cc1OC | inactive | –
COc1cccc(CNC(=O)C2CCN(S(=O)(=O)c3ccc4c(ccn4C)c3)CC2)c1 | inactive | –
COc1ccc2[nH]c(C(=O)N3CCN(C)CC3)c(C)c2c1 | inactive | –
CCC(=O)Nc1sc(C(=O)N2CCCCC2)c(C)c1C#N | – | -5.42% [at 102 µM] (inactive)
CN(C)S(=O)(=O)c1cccc(NC(=O)COc2ccc3ccccc3c2)c1 | – | -10.1% [at 12.7 µM] (inactive)
Cc1cccc(C(=O)N2CCc3cc(CNC(=O)Cc4ccc(F)cc4)ccc32)c1 | inactive | –
Cc1ccc(S(=O)(=O)N2CCCCC2)cc1C(=O)N1CCN(CCO)CC1 | 11.2 µM (active) | –
C=CCc1c(C)nc2cc(-c3ccccc3)[nH]n2c1=O | inactive | –
CCOC(=O)c1ccc(NC(=S)N2CCN(c3ccccn3)CC2)cc1 | inactive | –
Cc1ccc(NC(=O)C2CCN(S(=O)(=O)c3cc(-c4noc(C)n4)ccc3C)CC2)c(C)c1 | inactive | –
CC(C)NC(=O)c1nn(-c2ccccc2F)nc1CO | inactive | –
O=C(/C=C/c1ccccc1[N+](=O)[O-])OCC(=O)N1CCCC1 | – | 11.7% [at 12.7 µM] (inactive)
O=C(Nc1ccc2ccccc2c1)/C(=C/c1cccc(Br)c1)NC(=O)c1ccco1 | inactive | –
Cc1ccc(S(=O)(=O)N2CCC(C(=O)OCC(=O)N3CC(=O)Nc4ccccc43)CC2)cc1 | inactive | –
O=C(NC(=S)Nc1ccc(Cl)c(C(=O)O)c1)c1cncc(Br)c1 | 44.7 µM (active) | –
COc1ccc(C2CC(c3cccs3)=NN2c2ccc(F)cc2)cc1OC (stereo not given) | 3.98 µM (active) | –
COc1ccc(CNC(=O)C(=O)N2CCC3(CC2)OCCN3S(=O)(=O)c2ccc(C)cc2)cc1 | inactive | –
COc1ccc(S(=O)(=O)NCc2cccn2Cc2cccc(C)c2)cc1 | inactive | –
CC1CCCC(C)N1C(=O)COC(=O)COc1ccccc1C#N (stereo not given) | inactive | –
COCCN1C(=O)C(=O)/C(=C(/O)c2ccc(S(=O)(=O)N3CCCCC3)cc2)C1c1ccc(OC)c(OC)c1 (stereo not given) | inactive | –
CC(=O)c1cc2c(cc1NC(=O)Cn1nc(-c3ccc(F)cc3)ccc1=O)OCO2 | inactive | –
O=C(CSc1nc(=O)n(Cc2cccnc2)c2c1CCC2)Nc1ccc(F)cc1F | inactive | –
O=c1c2ccccc2ncn1/N=C/c1ccccc1 | inactive | –

SMILES | Potency | activity, negative = inhibition
CCC(=O)c1ccc(OCC(=O)Nc2ccc(N3CCCCC3)cc2)cc1 | – | 13.1% [at 12.7 µM] (inactive)
CC(C)Oc1ccc(NC(=O)c2cc3ccccc3o2)cc1 | inactive | –
CC(=O)Nc1ccc(S(=O)(=O)N2CCN(c3ccc([N+](=O)[O-])c(NCCN4CCOCC4)c3)CC2)cc1 | 70.8 µM (active) | –
CCOc1cc(NC(=S)NCc2ccco2)c(OCC)cc1NC(=O)c1ccco1 | inactive | –
COc1ccc(OCc2cn3c(C)cc(C)nc3n2)cc1 | inactive | –
CN1CCN(c2ccccc2NC(=O)COc2ccc(C3CCCCC3)cc2)CC1 | 39.8 µM (active) | –
O=C(NNC(=S)NC(=O)c1cn(-c2ccccc2)nc1-c1ccccc1)c1ccncc1 | 25.1 µM (active) | –
CCN(CC)CCCNC(=O)c1cc2c(=O)[nH]c3ccc(C)cc3c2s1 | inactive | –
Cc1ccc(NNC(=O)c2cccs2)cc1Cl | 8.91 µM (active) | –
COc1cc(-c2noc(-c3ccc(N4CCCC4)c([N+](=O)[O-])c3)n2)cc(OC)c1OC | inactive | –
Cc1cc(-c2ccc(/C=N/n3cnnc3)o2)c([N+](=O)[O-])cc1C | 50.1 µM (active) | –
CCn1cc(C(=O)N2CCN(c3cc(Cl)ccc3C)CC2)c(=O)c2cc(S(=O)(=O)N3CCCC3)ccc21 | inactive | –
O=C(CSc1nnc(-c2cccnc2)n1CCc1ccccc1)NCc1ccccc1 | inactive | –
CN(C)c1ccc(C2Nc3ccccc3C(=O)N2NS(=O)(=O)c2ccccc2)cc1 (stereo not given) | 39.8 µM (active) | –
COc1ccc(C(C)NC(=O)C23CC4CC(CC(C4)C2)C3)cc1 (stereo not given) | – | 23.9% [at 102 µM] (inactive)
O=C(CN1CCCCC1)NC(=O)Nc1ccccc1F | inactive | –
COc1ccccc1NC(=O)c1ccc(N2CC3CC(C2)c2cccc(=O)n2C3)c(NC(=O)c2cccnc2)c1 (stereo not given) | 15.8 µM (active) | –
CCOc1ccccc1NC(=O)Cn1nnc(C(=O)Nc2ccc(C)c(C)c2)c1N | inactive | –
CC(C)C(=O)N1CCN(CCN=CC2=C(O)CC(c3ccco3)CC2=O)CC1 (stereo not given) | 50.1 µM (active) | –
CCN1CCN(C2CCCCC2NS(=O)(=O)c2ccc(Cl)cc2)CC1 (stereo not given) | inactive | –
Cc1ccccc1OCC(=O)Nc1ccc2c(c1)ncn2C | – | -10.2% [at 0.501 µM] (inactive)
Cc1nc2cc3c(cc2s1)OCO3 | inactive | –
O=C(CN1CCN(c2ccccc2O)CC1)NC(=O)NCc1ccccc1 | – | -1.41% [at 12.7 µM] (inactive)
